Laboratory results reported in the supplement of paper PMC12636033.
± gives the standard deviation of the averaged measurements. Over roughly 33,000 sequences, “E-score (rank enrichment, -0.5 to 0.5)” has its median near -0.0028; the highest 2% begin near 0.23. This excerpt belongs to a sample that is enriched for the highest values.

Tested on: 2Sb-muMax20 (muMax20 with two 1,3-bis(methyl)benzene Cys staples, A13C/A17C and Q88C/A92C, C-terminal Lys)
Experiment: PBM 8-mer E-score (E-score (rank enrichment, -0.5 to 0.5)); higher = stronger preferential binding
Description: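 Protein binding microarray (universal PBM chip covering all 10-mers in fixed probe flanks) with chemically synthesized human Max(13-93) bHLH-LZ analogs (not full-length Max) bearing noncanonical residues (hArg, Tha, Aib, Nle at 65) and aromatic Cys staples. Read-out per 8-mer (and its reverse complement): E-score (rank-based enrichment, -0.5 to 0.5) and Z-score of median probe intensity.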

| Sequence | PBM 8-mer E-score |
| --- | --- |
| AGCTTCTA | -0.0235 ± 0.043 |
| ATAGCAAT | 0.234 ± 0.05 |
| AATAGCTA | 0.244 ± 0.0096 |
| AATGAAGG | 0.0344 ± 0.037 |
| CCCCCCCG | -0.2 ± 0.13 |
| ACGCACAT | 0.235 ± 0.024 |
| CAGTCCGC | -0.188 ± 0.055 |
| CCAGGGGG | -0.31 ± 0.076 |
| ATATTAAG | 0.0865 ± 0.0037 |
| AACAATGG | 0.0925 ± 0.024 |
| GTAATAGA | 0.253 ± 0.0043 |
| ATATGAAA | 0.268 ± 0.017 |
| CAGTAAGC | 0.00962 ± 0.05 |
| GCACGTCC | -0.139 ± 0.095 |
| ACATATGC | 0.0308 ± 0.041 |
| ATGCTTCC | -0.0299 ± 0.042 |
| AAATAACG | 0.273 ± 0.017 |
| AATAAACA | 0.195 ± 0.025 |
| ACCCTCCT | -0.0718 ± 0.019 |
| GATACTCC | -0.0231 ± 0.06 |
| ATGTAACG | 0.0488 ± 0.0084 |
| CTGAGTCA | -0.163 ± 0.1 |

| Sequence | PBM 8-mer E-score |
| --- | --- |
| CCCTCCGC | -0.0855 ± 0.048 |
| CCCTTGAG | 0.00432 ± 0.0094 |
| ACCTGATC | -0.0825 ± 0.031 |
| CCTCATTC | 0.0874 ± 0.052 |
| CATTTCCG | -0.0659 ± 0.0054 |
| CTCCACTA | 0.0307 ± 0.041 |
| ACACCTAT | 0.0344 ± 0.0022 |
| CACGTGCG | 0.39 ± 0.022 |
| CCGTAACC | -0.243 ± 0.07 |
| CATTGCCA | -0.0459 ± 0.045 |
| CCCCTAAA | 0.0345 ± 0.052 |
| GGAAAGCC | -0.00378 ± 0.093 |
| ACATCATA | 0.243 ± 0.0089 |
| AAGGTCTA | -0.00279 ± 0.068 |
| AGGAGGTC | -0.222 ± 0.015 |
| ATTAACTC | 0.136 ± 0.005 |
| ACGTAGAA | -0.00421 ± 0.0043 |
| GCATCTGA | -0.135 ± 0.0046 |
| ATCACGTG | 0.4 ± 0.014 |
| ATATTTCC | -0.00852 ± 0.065 |
| ACATGTTC | 0.144 ± 0.088 |
| ACCACGTC | -0.01627 ± 2.1e-05 |

| Sequence | PBM 8-mer E-score |
| --- | --- |
| ATGTATTA | 0.216 ± 0.018 |
| CGTTAACC | 0.0325 ± 0.077 |
| ATATCGAA | 0.0967 ± 0.018 |
| CATAGACA | 0.0657 ± 0.028 |
| GTCCGACA | -0.0883 ± 0.025 |
| AGGGTTCC | -0.294 ± 0.015 |
| ATTGGCAA | 0.105 ± 0.047 |
| ATATTTAA | 0.256 ± 0.024 |
| TACCCTCA | 0.0472 ± 0.026 |
| AAGTGGGT | 0.1 ± 0.0081 |
| ATGATCAG | -0.0255 ± 0.099 |
| CGGGGGTA | 0.0309 ± 0.084 |
| CTGTACAA | 0.0289 ± 0.12 |
| TACTATAA | 0.239 ± 0.017 |
| CGCAGACG | -0.0875 ± 0.1 |
| AAGGGCCG | -0.18 ± 0.018 |
| ACCCCTAT | 0.252 ± 0.081 |
| CCCACTCC | 0.241 ± 0.017 |
| CAAAACGA | 0.103 ± 0.0049 |
| CAACATGC | -0.00139 ± 0.11 |
| TCCACAGA | -0.0264 ± 0.053 |
| CGTCTAGA | -0.162 ± 0.029 |

| Sequence | PBM 8-mer E-score |
| --- | --- |
| CACCAGAA | -0.00913 ± 0.061 |
| ATACAAGC | 0.284 ± 0.043 |
| GCTAGAAA | 0.197 ± 0.055 |
| AATGATAA | 0.0436 ± 0.05 |
| AAGACCGT | -0.244 ± 0.028 |
| AGTTTATA | 0.235 ± 0.044 |
| CGGATTCC | -0.0954 ± 0.031 |
| AGATTTTG | 0.0113 ± 0.012 |
| CGGATGTA | -0.172 ± 0.005 |
| AGTAAGTG | 0.2306 ± 0.0021 |
| TATATGAA | 0.159 ± 0.022 |
| ATAAAGTA | 0.166 ± 0.053 |
| AATAGGGC | -0.00932 ± 0.054 |
| TAATTATA | 0.262 ± 0.03 |
| CACAGCAC | -0.0272 ± 0.038 |
| CTCTACTA | 0.168 ± 0.024 |
| ATTCATTA | 0.114 ± 0.012 |
| AGTATAAA | 0.188 ± 0.0027 |
| ATTATAAC | 0.306 ± 0.0034 |
| GCACGTTA | 0.1 ± 0.012 |
| ATTCCTCC | 0.129 ± 0.052 |
